This is part of a sample that, as a whole, favours compounds with a hit. Of some 83,000 tested, about 20% had one in any assay.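 Method: cells in 96-well plates; compound added at one concentration; 48 h incubation; percent growth measured; values under 10 scored active.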 Unmarked numbers belong to inactive results. Activity calls are given as the source filed them.

This assay concerns DU-145 prostate. Nature of the assay: NCI-60 one-dose screen, 48 h (100 = growth as untreated, 0 = no growth, -100 = all killed). Conditions: 10 µM unless noted.
Turning to `CCSc1nc(NC)c2cc(-c3ccc(C(F)(F)F)cc3)ccc2n1`, the growth was 105%.
On to `Cc1nc(-c2ccccc2)cc2c(O)c(C(=O)NN)[nH]c(=O)c12`, for which the growth is 115%.
Turning to `Cc1ccc(S(=O)(=O)N2CCCC2CO)cc1` (centres undefined), the growth is 104%.
`CCOC(=O)c1cc(-c2ccc([N+](=O)[O-])cc2)n(-c2ccc(C(=O)O)c(O)c2)c1C`: the growth is 88.6%.
In the case of `COc1cc(CNS(=O)(=O)c2ccc(C)cc2)ccc1OCc1cn(-c2ccc(Br)cc2)nn1`, the growth was 104%.
In the case of `O=C(/C=C/c1ccccc1)c1cccc(OCCCOc2cccc(C(=O)/C=C/c3ccccc3)c2)c1` it was 100%; in that of `C=CCc1c(O)c(C(=O)/C=C/c2ccc(Cl)cc2)c(OC)c2ccoc12`, 78.5%; in that of `COc1ccc(-c2nc3c(c(-c4ccccc4)nn3-c3ccccc3)c(-c3ccc(N4CCOCC4)cc3)c2C#N)cc1`, 106%.
For the compound `O=C1/C(=C/c2ccc(Cl)cc2)COc2ccc(O)c(O)c21`, the growth was 21.4%.
Under `CN(C)c1ccc(Nc2cc(-c3cccc(OC(F)(F)F)c3)nc3ccc(N4CCCC4)cc23)cc1` stands 50.3%.
In the case of `O=C(c1ccc(-c2nc(CSc3nc4ccccc4s3)no2)cc1)N1CCSCC1` it was 81.9%; in that of `N=C(N)c1ccc(-c2ccc(-c3ccc(Cl)cc3)s2)nc1`, -94.8% (active); in that of `COC(=O)c1c2c(c(C)[n+]([O-])c1C)C(=O)C=C(NCc1ccc(OC)cc1)C2=O`, -83.7% (active).
As to `O=C1/C(=C/c2ccc(Cl)cc2)COc2ccc(O)cc21`, the growth was 89.7%.

Source of the values: PubChem BioAssay (NCI).
